Sampled rows, rich in hits. Any-hit rate of the full collection: about 1.1%.
HTR5A inv ctr: inverse agonist of human HTR5A in OPRM1-OPRD1 counter-screen. AID 504634. P47898. HTR5A cell line, luminescence, inverse agonism. inhibition, % at 9.3 µM. 340,000 compounds, 0.083% hits; in the data active = inhibition mostly above about 23%, no sharp cut-off; inactive = mostly below about 18%;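 note: 0% = cells with DMSO and 100% = no-cell wells with DMSO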
OPRM1-OPRD1 ag: OPRM1-OPRD1 heterodimerization agonism; 340,000 compounds, 0.3% hits; activation, % at 9.3 µM; cells, luminescence; AID 504326; in the data active = activation above about 18%;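 note: 0% = vehicle-treated cells and 100% = reference agonist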
Target sequence (P35372 whole entry, looked up): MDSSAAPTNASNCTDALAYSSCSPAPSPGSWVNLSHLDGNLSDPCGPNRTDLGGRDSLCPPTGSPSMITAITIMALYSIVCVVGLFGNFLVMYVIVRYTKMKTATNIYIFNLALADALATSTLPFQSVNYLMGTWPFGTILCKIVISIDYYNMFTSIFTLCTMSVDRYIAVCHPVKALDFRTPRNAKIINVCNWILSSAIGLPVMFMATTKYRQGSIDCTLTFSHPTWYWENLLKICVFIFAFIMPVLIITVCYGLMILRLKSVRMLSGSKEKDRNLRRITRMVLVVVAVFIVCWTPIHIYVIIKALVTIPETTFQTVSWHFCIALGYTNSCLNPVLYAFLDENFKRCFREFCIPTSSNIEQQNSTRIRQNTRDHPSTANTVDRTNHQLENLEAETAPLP
Target sequence (P41143 whole entry, looked up): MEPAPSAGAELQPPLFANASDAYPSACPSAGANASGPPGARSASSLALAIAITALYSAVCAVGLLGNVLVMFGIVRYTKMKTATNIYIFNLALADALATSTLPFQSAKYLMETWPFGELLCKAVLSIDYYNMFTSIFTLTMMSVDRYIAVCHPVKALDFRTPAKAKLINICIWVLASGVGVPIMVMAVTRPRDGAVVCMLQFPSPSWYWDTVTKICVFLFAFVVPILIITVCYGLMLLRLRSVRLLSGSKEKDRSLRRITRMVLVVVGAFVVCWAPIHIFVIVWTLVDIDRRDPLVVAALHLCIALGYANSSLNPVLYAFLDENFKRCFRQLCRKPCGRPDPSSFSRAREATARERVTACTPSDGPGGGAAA
HTR5A ag ctr: activates human HTR5A in OPRM1-OPRD1 agonist counter-screen. 340,000 compounds, 0.61% hits. AID 504692. HTR5A agonist assay, luminescence, cell-based. activation, % at 9.3 µM. P47898; in the data active = activation mostly above about 9.5%, no sharp cut-off; inactive = mostly below about 7.6%;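 note: 0% = cells with vehicle only and 100% = reference agonist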
MOR-DOR inv ag: mu-delta opioid heterodimer inverse agonism. P35372+P41143. 340,000 compounds, 0.21% hits. inhibition, % at 9.3 µM. cell-based MOR-DOR heterodimer luminescence. AID 504357; in the data active = inhibition above about 22%, passing the limit was not always enough;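 note: 0% = cells with DMSO and 100% = wells without cells with DMSO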
OPRM1-D1 inv cf: confirmation of human OPRM1-OPRD1 heterodimerization inverse agonists; shares compounds with MOR-DOR inv ag; cells expressing OPRM1/OPRD1 heterodimer, luminescence; inhibition, % at 9.3 µM; 580 compounds, 20% hits; AID 504900; in the data active = inhibition above about 32%;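 note: 0% = cells with DMSO and 100% = wells lacking cells with DMSO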
HTR5A inv count: inverse agonist of human HTR5A in OPRM1-OPRD1 counter-screen; shares compounds with MOR-DOR inv ag; HTR5A-expressing cells, luminescence, inverse agonism; inhibition, % at 9.3 µM; 580 tested, under 10 active; AID 504914; call rule not given here;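 note: 0% = cells with DMSO and 100% = no-cell wells with DMSO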
An asterisk follows results filed as active; i = inactive; x = no result given.

SMILES	HTR5A inv ctr	OPRM1-OPRD1 ag	HTR5A ag ctr	MOR-DOR inv ag	OPRM1-D1 inv cf	HTR5A inv count
O=C(NCCCN1CCCC1=O)c1ccc(CNS(=O)(=O)c2ccc(F)cc2)cc1	11.2	-0.7	-4.0	3.9	x	x
O=C1Nc2ccccc2/C1=N\N1CCOCC1	0.5	-3.5	-1.3	17.9	x	x
NC(=S)COc1ccccc1	-5.5	-0.5	-0.9	2.4	x	x
CCCCN1CC[C@H]2C=CC[C@@H](C(=O)Nc3nccs3)[C@H]2C1=O	-6.0	-2.5	4.7	13.6	x	x
CCCc1ccc(C(=O)NNc2ccc(F)cc2)cc1	9.9	-8.5	2.5	43.5*	29.3	6.3
O=C(O)c1ccc2c(c1)nnn2C1CCCCC1	-13.1	-2.1	3.7	11.6	x	x
CC(C)(C)OC(=O)C[C@@H]1C/C=C\C[C@@H](CC(=O)N(CCO)Cc2ccccc2)C(=O)NC[C@@H](c2ccccc2)OC1=O	17.8	-6.4	-2.6	29.3	x	x
Cc1cc(C)nc(NNS(=O)(=O)c2ccc(Cl)cc2)n1	13.3	-10.2	-3.5	44.8*	18.9	6.9
CSCCC1NC(=S)N(Cc2ccccc2)C1=O (stereo not drawn)	2.1	-9.2	-0.6	41.6*	-299.8	-24.6
COC(=O)c1ccc(C)c(-n2c(=O)n(Cc3ccccc3)c(=O)c3[nH]cnc32)c1	24.0	-11.5	-6.8	52.1*	-45.8	9.1
CC(=O)OCC1(C)CN(c2ccccc2)N(C(=O)c2ccc(F)cc2)C1=O (stereo not drawn)	1.2	-6.1	-0.5	44.3*	27.4	-9.4
CCOCCCNC(=O)/C(C#N)=C/c1cc(OC)c(O)c([N+](=O)[O-])c1	10.7	-5.4	-3.9	29.8*	-29.9	10.5
S=C(Nc1ccc(Cl)cc1)c1nc2ccccc2s1	12.0	2.5	-5.5	-12.2	x	x
CC1NC(=S)N(Cc2ccccc2)C1=O (stereo not drawn)	-0.7	-6.3	4.5	33.0*	-80.5	-34.2
COc1cc(C(=O)OCC(=O)N(CC(C)C)C2CCS(=O)(=O)C2)cc(OC)c1C (stereo not drawn)	13.1	-1.8	4.6	6.8	x	x
O=C(Cc1ccccc1)NCC(=O)OCC(=O)c1cccc([N+](=O)[O-])c1	19.3	-12.5	-7.9	64.4*	58.1*	7.6
CC(C)(C)c1ccc(OCC(=O)NNC(=S)NC(=O)c2ccccc2[N+](=O)[O-])c(Br)c1	16.4	-6.3	-4.5	32.5*	17.0	4.3
COc1ccc2c(c1)OC[C@H]1[C@H]2N2C(=O)c3ccccc3NC(=O)[C@@]2(C)[C@H]1c1ccccc1	-33.2	0.1	-4.6	-0.3	x	x
CC(=O)Nc1ccc(Br)cc1C(=O)C(=O)O	11.4	-6.5	-5.3	36.1*	-13.4	-36.7
NNc1nc(-c2ccccc2)cc(-c2ccc(Br)cc2)n1	-18.2	-14.0	-10.7	69.8*	78.3*	25.4
COc1ccc(NC(=O)CN(C)CC(=O)Nc2ccc3c(c2)CCC3)cc1	-9.9	-2.1	-2.0	11.0	x	x
CC1Sc2ccc(S(=O)(=O)CCC(=O)NC3CCCCC3C)cc2NC1=O (stereo not drawn)	-3.7	-2.4	-2.8	12.3	x	x
Cc1ccc(C(=O)COC(=O)C(C)N2C(=O)C3C4CCC(C4)C3C2=O)cc1C (stereo not drawn)	8.5	-2.0	-1.4	14.0	x	x
CCCCN(C(=O)c1cc(OC)c(OC)c(OC)c1)C1=CC2CCC(C1)N2C (stereo not drawn)	4.9	0.1	-1.7	-0.5	x	x
O=C(OCC(=O)c1ccc(Cl)cc1Cl)c1ccc2c(c1)C(=O)N(c1cccc3ncccc13)C2=O	1.6	-8.3	-2.2	43.1*	-61.3	-31.6
SMILES	HTR5A inv ctr	OPRM1-OPRD1 ag	HTR5A ag ctr	MOR-DOR inv ag	OPRM1-D1 inv cf	HTR5A inv count
CCCc1c(C(=O)NNc2ccc(C)cc2)cnn1-c1ccccc1	-0.9	-7.8	2.1	39.3*	-3.2	-15.7
O=c1[nH]c2ccc(NS(=O)(=O)c3ccc(Cl)cc3)cc2[nH]1	6.1	0.1	-2.3	-0.3	x	x
CCC(=O)Oc1ccc(C(=O)Nc2cccc(C(=O)NCC(C)C)c2)cc1	3.8	-4.5	-1.4	32.4*	-47.4	-10.3
CCn1c(SCC(=O)n2nc(C)cc2C)nnc1-c1ccc2c(c1)OCO2	4.7	-2.0	2.4	10.1	x	x
Cn1cc(CCC(=O)N2CCCC(N3CCN(c4ccccc4F)CC3)C2)cn1 (stereo not drawn)	-6.2	-2.5	-1.9	13.1	x	x
O=C(CCCn1c(SCC(=O)c2ccc(Cl)cc2)nc2ccccc2c1=O)NCc1ccco1	4.5	-1.6	0.5	8.2	x	x
COc1ccc(C2(C(=O)Nc3ccc(S(=O)(=O)Nc4nc(C)cc(C)n4)cc3)CCCC2)cc1OC	-22.3	-0.4	8.3	2.2	x	x
Cc1ccc(C(=O)COC(=O)CNS(=O)(=O)c2ccccc2)cc1[N+](=O)[O-]	18.2	-14.2	-8.8	59.1*	13.3	-3.6
COc1cc2c(cc1OC)CN(C1CCCN(Cc3cc(Cl)ccc3O)C1)CC2 (stereo not drawn)	12.6	-1.9	-3.7	9.2	x	x
O=C1N(c2ccccc2C(F)(F)F)O[C@@]1(c1ccccc1)C1CCCCC1	-21.1	-2.5	3.7	11.7	x	x
CN(C)S(=O)(=O)c1cccc(COC(=O)c2ccc3c(c2)OCO3)c1	22.0	0.4	0.1	-1.8	x	x
O=C(CN1C(=O)C(=O)c2ccccc21)c1ccccc1	19.3	-10.9	-5.2	52.2*	-163.3	-19.1
O=S(=O)(c1ccccc1)N1c2cc(Cl)ccc2Oc2nc3ccccc3nc21	3.0	-0.3	-1.2	1.2	x	x
FC(F)(F)c1cnc(NNC(=S)Nc2ccccc2Cl)c(Cl)c1	29.2	-8.1	-9.1	43.2*	44.0*	34.5
CCc1cc2cc(C)c(C)cc2nc1SCC(=O)Nc1cc(C)on1	-4.1	-1.6	1.6	9.2	x	x
O=C1Nc2ccccc2C1=Nc1cccc([N+](=O)[O-])c1	-3.9	-8.3	1.0	48.1*	-137.7	-11.8
CCCc1ccc(C(=O)NNc2cccc(C)c2)cc1	0.1	-8.8	-7.1	43.9*	25.4	13.6
COc1ccccc1NCC(=O)c1ccc(Cl)cc1	0.8	-3.0	-0.2	16.9	x	x
O=C1C(=O)N(CCS(=O)(=O)c2ccccc2)c2ccccc21	11.8	-11.7	-1.4	58.3*	i	-13.6
CN1C(=O)/C(=C/c2ccc(O)c([N+](=O)[O-])c2)N(C)C1=S	10.9	-6.1	5.1	33.0*	7.6	19.2
C[C@H]1CCC/C=C/[C@@H]2C[C@H](O)C[C@H]2[C@H](O)[C@H](S(=O)c2ccc(O)cc2)CC(=O)O1 (stereo partly drawn)	-0.4	-10.1	0.1	44.3*	-63.9	-18.6
O=C(CCC(=O)OCC(=O)c1ccc(Cl)cc1Cl)Nc1cccc2cccnc12	13.4	-9.7	-6.6	54.8*	-4.0	-13.6
COc1ccccc1C(CNC(=O)c1cccc(NS(=O)(=O)c2ccc(C)c(F)c2)c1)N(C)C (stereo not drawn)	-2.0	6.8	0.7	-43.6	x	x
COC(=O)c1ccc(NC2(C#N)C(=O)Nc3ccccc32)cc1 (stereo not drawn)	11.7	-14.0	-4.5	82.5*	64.2*	15.9
Cc1ccc(C)c(N2CCN(C(=O)CCCOc3cc(=O)n(C)c4ccccc34)CC2)c1	23.5	-0.8	3.0	4.2	x	x

Screens deposited in PubChem by The Scripps Research Institute Molecular Screening Center.
